# Screens deposited in PubChem BioAssay by The Scripps Research Institute Molecular Screening Center.
# Compounds with a hit are over-represented: about 2.6% of the library has one in this group of screens.
# SIAE inh: inhibitors of human sialic acid acetylesterase SIAE | Q9HAT2 | AID 1053197 | inhibition, % at 9.66 µM | SIAE FP-Rh probe binding, fluorescence polarization | 0.69% of 370,000 active;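 active means inhibition above a cutoff: mean of compounds within the control limits plus 3 SD of those, cut at about 17% in these data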;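 further: 0% = plate median of compound wells and 100% = probe without SIAE protein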
# PAD4 FP inh: inhibitors of human PAD4; AID 485272; recombinant PAD4, RCA probe fluorescence polarization; 0.41% of 330,000 active; inhibition, % at 6.36 µM;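 active means percent inhibition above a cutoff equal to the mean of all tested compounds plus 3 SD, cut at about 15% in these data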;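 further: 0% = PAD4 with RCA probe and DMSO and 100% = probe without PAD4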
# Target sequence (Q9UM07 whole entry, looked up): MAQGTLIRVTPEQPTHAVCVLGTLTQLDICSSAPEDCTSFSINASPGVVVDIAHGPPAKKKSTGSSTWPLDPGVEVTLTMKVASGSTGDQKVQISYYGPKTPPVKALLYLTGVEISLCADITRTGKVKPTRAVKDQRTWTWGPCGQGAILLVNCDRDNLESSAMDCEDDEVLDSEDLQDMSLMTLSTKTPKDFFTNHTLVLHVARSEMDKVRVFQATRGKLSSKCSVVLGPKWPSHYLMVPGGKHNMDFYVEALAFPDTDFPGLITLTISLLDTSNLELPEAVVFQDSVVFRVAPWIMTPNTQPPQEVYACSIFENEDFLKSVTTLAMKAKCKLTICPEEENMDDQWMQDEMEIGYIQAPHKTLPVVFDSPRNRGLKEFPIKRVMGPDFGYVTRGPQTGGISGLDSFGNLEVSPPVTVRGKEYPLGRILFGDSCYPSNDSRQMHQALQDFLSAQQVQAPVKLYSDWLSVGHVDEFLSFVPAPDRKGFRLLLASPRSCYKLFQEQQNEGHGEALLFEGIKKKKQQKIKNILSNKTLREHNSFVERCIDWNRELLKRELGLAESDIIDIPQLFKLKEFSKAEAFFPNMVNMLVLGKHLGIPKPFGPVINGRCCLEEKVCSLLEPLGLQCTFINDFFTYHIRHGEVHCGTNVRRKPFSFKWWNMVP
# TCR CD3 inh: blocks the human TCR-CD3 interaction | TAMRA-labeled TCR probe fluorescence, biochemical | inhibition, % at 9.4 µM | 0.37% of 360,000 active; in the data active means inhibition above about 19%;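 further: recombinant mutant TCR 2C K166C tagged with TAMRA read by polarization; 0% = receptor in buffer alone and 100% = receptor with positive control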
# Fam108B inh: counter-screen for RBBP9 inhibitors: inhibitors of mouse Fam108B; recombinant Fam108B, FP-Rh probe fluorescence polarization; inhibition, % at 9.51 µM; 0.33% of 300,000 active;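 active means inhibition above the screen mean inhibition plus 3 SD, computed separately per campaign, cut at about 18% in these data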;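 further: inhibitors lower polarization as less probe binds the enzyme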
# PME-1 inh: blocks human protein phosphatase methylesterase 1 | Q9Y570 | recombinant PME-1, FP-Rh probe fluorescence polarization | inhibition, % at 5.9 µM | 0.53% of 320,000 active;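 active means inhibition above the campaign mean of all compounds plus 3 SD, cut at about 26% in these data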;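 further: competitive labeling of PME-1 active site by serine hydrolase directed probe; 0% = PME-1 with DMSO and 100% = wells lacking PME-1 enzyme; inhibitors block probe labeling so polarization falls and inhibition rises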
# PRMT1 FP inh: inhibitors of human PRMT1 | inhibition, % at 2.79 µM | 1.3% of 370,000 active | Q99873 | recombinant PRMT1, activity-based probe fluorescence polarization | AID 652257;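 active means inhibition above about 21% made by adding two undisclosed values, limit read from the data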
# PRMT1 inh conf: PRMT1 (human) inhibition, FP confirmation; inhibition, % at 2.79 µM; 42% of 3,300 active; recombinant His-PRMT1, activity-based probe fluorescence polarization; shares compounds with PRMT1 FP inh;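 active means mean inhibition across replicates above the hit cutoff derived for the earlier primary screen, cut at about 22% in these data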
# Active calls of the source: *; nt = not tested or not shown; ! = a repeat was not active.
SMILES,SIAE inh,PAD4 FP inh,TCR CD3 inh,Fam108B inh,PME-1 inh,PRMT1 FP inh,PRMT1 inh conf
Nc1cc(Cl)c2nonc2c1[N+](=O)[O-],-10,-1,-12,6,-4,41*,10
COP(=O)(C(=O)Nc1ccccc1)C(CC(C)C)NC(=O)OCc1ccccc1 (stereo not given),-3,nt,nt,nt,nt,-2,nt
CCOC(=O)c1c(/N=C/c2c(O)n(-c3cccc(C)c3)c(=O)[nH]c2=O)sc2c1CCCC2,-3,-10,-7,-7,1,8,nt
CCCCn1c(N)c(C(=O)NCc2cccs2)c2nc3ccccc3nc21,4,2,7,-1,8,0,nt
O=C1NC(=O)N(Cc2ccc(F)cc2)C(=O)/C1=C\c1ccc([N+](=O)[O-])s1,-45,-56,-45,15,2,39*,72*
COc1ccc(N2C(=O)NC(=O)/C(=C\c3ccc([N+](=O)[O-])s3)C2=O)cc1,-65,-44,-54,16,-5,39*,50*
CC1=NNC(=O)C1Br (stereo not given),2,nt,6,nt,nt,50*,74*
S=P(N1CCOCC1)(N1CC1)N1CC1,1,nt,7,nt,nt,4,nt
CCC(=NCC1CCCO1)c1c(O)n(-c2ccc(OC)cc2)c(=O)[nH]c1=O (stereo not given),-1,4,-11,1,3,6,nt
Cc1cc(N2CCNC[C@@H]2C)ccc1N1CC[C@@H](O)C1,7,nt,5,nt,nt,47*,3
CN1C(=O)C(=Cc2ccccc2OS(=O)(=O)c2ccccc2)C(=O)N(C)C1=O,-4,1,-1,0,-5,34*,5
CCOC(=O)c1cc(CC)sc1/N=C/C1C(=O)NC(=S)NC1=O,-7,-3,-4,-3,-6,41*,12
CC1CN1P1(=O)OCC(C)([N+](=O)[O-])CO1 (stereo not given),-4,nt,-4,nt,nt,6,nt
COc1ccc(C2=NCC(=S)Nc3ccc(Cl)cc32)cc1Cl,0,-1,6,-3,-4,40*,-2
COc1ccc(CN2C(=O)NC(=O)/C(=C/c3ccc([N+](=O)[O-])s3)C2=O)cc1,-8,-48,-38,9,-4,31*,66*
COc1cc2c(cc1OC)C13CCN4CC5=CCOC(CC(=O)O)C(C5CC41)C3N2 (stereo not given),6,nt,4,nt,nt,4,nt
COc1ccc(/C=C2/C(=O)NC(=O)N(C3CCCCC3)C2=O)cc1CSc1ccccn1,12,-7,-1,2,0,26*,6
O=C1NC(=S)NC(=O)C1=Cc1cccn1-c1ccc(O)cc1,8,nt,6,nt,nt,42*,68*
O=P(O)(O)CN1CCNCCN(CP(=O)(O)O)CCNCC1,1,nt,3,nt,nt,-10,nt
CCN(CC)c1ccc(N=Cc2c(O)n(Cc3ccccc3)c(=O)[nH]c2=O)cc1,8,-14,2,2,2,2,nt
COC(=O)C1=C(c2ccc(OCc3ccccc3)cc2)C[C@@H]2CC[C@H]1N2C(=O)NCCCCc1ccccc1,-7,nt,9,nt,nt,0,nt
N#CCC[C@H]1CC[C@]2(CCCN(Cc3ccccn3)C2)O1,4,nt,nt,nt,nt,-1,nt
CN1CCC2(CC1)C(C#N)=C(N)NC(S)=C2C#N,-8,-22,-23,-9,-6,31*!,19
Cc1nn(C2CCOC(C)(C)C2)c2c1C(c1ccc(OC(C)C)cc1)SCC(=O)N2 (stereo not given),11,-2,-1,-2,4,28*,41*
COc1ccc2c3c([nH]c2c1)C(C)=NCC3,1,-22,-5,-2,0,2,nt
SMILES,SIAE inh,PAD4 FP inh,TCR CD3 inh,Fam108B inh,PME-1 inh,PRMT1 FP inh,PRMT1 inh conf
COC(=O)CC(=O)c1ccc2c(c1)OCO2,1,-3,1,3,1,1,nt
CN1C2(C)c3ccccc3C1(c1ccccc1)c1ccccc12,-5,nt,6,nt,nt,-2,nt
Cc1cccc(N=C2c3cc([N+](=O)[O-])ccc3-c3c2cc([N+](=O)[O-])cc3[N+](=O)[O-])c1,8,nt,0,nt,nt,-1,nt
COC(=O)C1=C(c2cccc(C#N)c2)C[C@@H]2CC[C@H]1N2C(=O)NC1CC1,9,6,6,nt,4,-5,nt
C=CCn1c(O)c(C(C)=Nc2ccc(N(C)C)cc2)c(=O)[nH]c1=O,9,11,6,-1,-1,19,nt
CN(CC=CCN(C)P(=S)(N1CC1)N1CC1)P(=S)(N1CC1)N1CC1,-4,nt,2,nt,nt,52*,-6
O=C1NS(=O)c2cc([N+](=O)[O-])cc([N+](=O)[O-])c21 (stereo not given),-4,1,-4,-6,4,38*,27*
Cc1cc(/C=C2/C(=O)NC(=O)N(Cc3ccco3)C2=O)c(C)n1-c1ccccc1,-13,-3,0,5,-2,18,nt
S=P(N1CCCCCC1)(N1CC1)N1CC1,12,nt,3,nt,nt,30*,-4
CN(C)c1ccc(/C=C2/C(=O)NC(=O)N(Cc3ccco3)C2=O)cc1,-13,-1,-1,4,-10,29*,3
CCN1C(=O)C(=C/C=C/c2ccco2)C(=O)N(CC)C1=S,-81,-33,-52,-40,-69,27*,34*
Clc1cc(Cl)cc(CN2Cc3cc(Br)ccc3-n3nncc3C2)c1,2,nt,0,nt,nt,-2,nt
Cc1cc(C)cc(N2C(=O)NC(=O)/C(=C\c3cccn3-c3ccc(Cl)cc3)C2=O)c1,-21,-11,0,6,-1,3,nt
Cn1c(O)c(C(c2ccncc2)c2c(O)n(C)c(=S)n(C)c2=O)c(=O)n(C)c1=S,-7,-2,-12,-1,0,38*,1
CCC1(CC)C(=N)N(C)C(=O)NC1=O,-1,1,2,-3,6,0,nt
CN(C)c1nc(-c2ccccc2)[n+](C)s1,4,-1,8,4,-3,34*,22*
Oc1ccc(C2=CCNCC2)cc1O,-2,5,8,1,0,25*,28*
CN1C(=O)C(=Cc2c(OCc3cnc(Cl)s3)ccc3ccccc23)C(=O)N(C)C1=O,-14,1,-11,4,0,44*,-1
O=C1NC(=O)N(CCC2=CCCCC2)C(=O)/C1=C\c1cccs1,-18,-14,-19,1,-11,31*,18
COc1cc(N2C(=O)CC(=O)NC2=O)cc(OC)c1OC,1,-3,5,-6,-7,4,nt
Cc1ccc2[nH]c3c(c2c1)CN(C(=O)CN1C[C@H]2C[C@@H](C1)c1cccc(=O)n1C2)CC3,4,-2,0,-4,-8,50*,1
